Test results taken from PubChem BioAssay AID449746 (Sanford-Burnham Center for Chemical Genomics, 2010).
Among all 2,000 compounds or so, about 680 (34%) were called active. The list is a sample of the results. Values without a mark were called inactive. Rule as the data show it: active = inhibition mostly above about 28% (no sharp cut-off); inactive = mostly below about 22%.

Test: PMA/ionomycin-induced NF-kB reporter inhibitors, 697 retest, confirmation, B-cell NF-kB inhibitor project, cell-based, luminescence, single concentration (AID 449746)
Conditions: 697 B-cell NF-kB luciferase, 16 h, at 4 µM, stronger effect = higher value

| SMILES | inhibition |
| --- | --- |
| CCOC(=O)c1c(-c2ccc(C)cc2C)csc1NC(=O)CSc1nnnn1C | -192% |
| COc1ccc(CNC(=O)CNC(=O)c2sc3ccccc3c2Cl)cc1OC | 3.3% |
| COc1ccc(-c2csc(Nc3ccccn3)n2)cc1 | -117% |
| CCN1/C(=C\c2ccc3ccccc3[n+]2CC)Sc2cc(C)ccc21 | 68.5% (active) |
| O=C(O)COc1ccc(-c2nccc(-c3cccs3)n2)cc1 | 55% (active) |
| O=c1[nH]c(-c2ccccc2)c(-c2ccccc2)[nH]1 | 25.8% |
| Cc1ccc2cc3cc(C(=O)N4CCCCCC4)oc3nc2c1 | -242% |
| Cn1c(-c2ccc(F)cc2)cc2onc(-c3ccccc3Cl)c2c1=O | -244% |
| C/C(=N\Nc1nc(Nc2ccccc2)nc(N2CCOCC2)n1)c1cccs1 | 34.2% (active) |
| CCOc1cccc(/C=C/c2ccc3ccccc3n2)c1OC(C)=O | -337% |
| O=C(NCCCN1CCOCC1)c1cc(-c2ccc(Cl)cc2)on1 | 17.5% |
| Cn1c(-c2ccc(C(=O)c3ccccc3)s2)nc2ccccc21 | -249% |
| CNC(=O)c1ccc(NC(=O)c2cccc(C(F)(F)F)c2)cc1 | 12.7% |
| O=C(NC(Nc1nc2ccc([N+](=O)[O-])cc2s1)(C(F)(F)F)C(F)(F)F)c1ccccc1 | -31.2% |
| Cc1cccc(Nc2nc(-c3ccccc3)cs2)n1 | -201% |
| CCCCCc1ccc(-c2ccc(C(=O)O)cc2)nc1 | -165% |
| CC[n+]1cc(C)ccc1/C=C/c1ccc(N(C)C)cc1 | 17.4% |
| COc1ccccc1OCc1nc2ccccc2s1 | -319% |
| COc1ccc(Nc2nc(-c3ccccc3)cs2)cc1 | -131% |
| Cn1nccc1C(=O)NC1CCCc2c1cnn2-c1ccc(F)cc1F (configuration not stated) | 105% (active) |
| COc1c(C)c2c(c(O)c1C/C=C(\C)CCC(=O)O)C(=O)OC2 | -398% |
| Cc1ccc(O)c(NC(=O)COc2cc(C)ccc2C)c1 | 28.7% (active) |

| SMILES | inhibition |
| --- | --- |
| COc1ccc(C(=O)NC2CCCc3c2cnn3-c2cccc(C)c2C)c(OC)n1 (configuration not stated) | -397% |
| COc1ccc(CNC(=O)[C@@H]2CC=C[C@@H]3CCN(C4CC4)C(=O)[C@@H]32)cc1 | 6.95% |
| COc1ccc(/C=C2\SC(=S)N(CCC(=O)Nc3ccccn3)C2=O)cc1OC | 10.2% |
| OCCN1CCN(C(=S)c2ccc(-c3ccccc3)cc2)CC1 | 47% (active) |
| Cn1c(=O)n(C)c2cc(C(=O)Nc3ccc4c(c3)OCO4)ccc21 | 35.1% (active) |
| COc1cc(N=Cc2c(O)[nH]c3ccccc23)cc(OC)c1OC | 20.8% |
| CC(C)(C)c1ccc(Oc2ccc(N)cc2)cc1 | 17.2% |
| CCOc1ccc(C(c2c(C)[nH][nH]c2=O)c2c(C)[nH][nH]c2=O)cc1OCC | 18.2% |
| O=C(C1CCC1)N1CCN(S(=O)(=O)c2ccc([N+](=O)[O-])cc2)CC1 | 30.8% (active) |
| C=CCSc1nc(N)cc(=O)[nH]1 | -19.9% |
| Cc1cc2nc(-c3ccc(NC(=O)c4cccnc4)cc3)oc2cc1C | -187% |
| COc1ccc(-n2nnnc2-c2nc3ccccc3s2)cc1 | -323% |
| CCOc1ccc(N/C=C/C(=O)c2ccccc2)cc1 | -272% |
| COc1ccc(C2=Nc3cc(C)ccc3OC2)cc1 | -255% |
| COc1ccc(/C=N\NC(=O)c2sc(N)nc2C)cc1OC | 7.5% |
| CC(C)CC(=O)N/C(N)=N/c1nc2ccccc2s1 | -290% |
| Cn1c(=O)cc(SCC(=O)N2CCCC2)c2cc(Cl)ccc21 | 38.2% (active) |
| Cc1ccc(N/C=C/C(=O)c2ccccc2)cc1C | -12.9% |
| Cc1cc(N)n2nc(-c3ccc(C(C)(C)C)cc3)cc2n1 | -470% |
| Cc1ccc(OCc2nc3ccccc3n2C)cc1 | -216% |
| CCCNC(=O)c1ccc(N2CCC3(CC2)CC(c2cccc(Br)c2)=NO3)c(NC(=O)c2ccco2)c1 | 16.6% |
| Cc1cccc(-n2c(C)cc(/C=N\NC(=O)c3cccs3)c2C)c1 | -11.6% |

| SMILES | inhibition |
| --- | --- |
| Cc1cccc(C(=O)Nc2ccc(CC(=O)O)cc2)c1 | 21.7% (active) |
| Cc1ccc(C(=O)C[n+]2cc(-c3ccccc3)n3c2CCCCC3)cc1 | 11.4% |
| C/C=C(/C)C(=O)OC1Cc2c(ccc3ccc(=O)oc23)OC1(C)C (configuration not stated) | 50.1% (active) |
| C=CCOc1ccc(/C=C2\SC(=S)N(CCC(=O)O)C2=O)cc1 | 54.5% (active) |
| COc1ccc(/C=N/Nc2ccccc2C(=O)O)cc1 | -12.1% |
| O=C(Nc1nc2ccccc2s1)c1ccc2c(c1)OCO2 | -466% |
| COc1ccc(-c2nc(-c3ccccc3)no2)c(OC)c1 | -330% |
| CC[C@]1(O)CC2CN(CCc3c([nH]c4ccccc34)[C@@](C(=O)OC)(c3cc4c(cc3OC)N(C=O)[C@H]3[C@@](O)(C(=O)OC)[C@H](OC(C)=O)[C@]5(CC)C=CCN6CC[C@]43[C@@H]65)C2)C1 (some centres not stated) | -337% |
| CCn1c(O)c(N=NC2=NC(=O)CS2)c2cc(C)ccc21 | 17.4% |
| COC(=O)C1=C(C(=O)c2ccc(C)cc2)C(c2ccccc2)n2nnnc2N1 (configuration not stated) | 22.4% |
| COc1cccc(/C=C/c2ccc3ccccc3n2)c1OC(C)=O | -459% |
| COc1cccc(NC(=O)[C@H](Cc2c[nH]c3ccccc23)NC(=O)[C@@H]2Cc3ccccc3CN2)c1 | 0.1% |
| C=CCn1c(C)cc(C2=NNC(=NCC)SC2)c1C | 2.7% |
| Cc1cc(Nc2cc(N3CCN(C)CC3)nc(Sc3ccc(NC(=O)C4CC4)cc3)n2)n[nH]1 | 27.8% |
| COc1cccc(-c2nc3cc(C)ccc3o2)c1 | -299% |
| CC(C)CCNC(=O)c1ccc2c(Cl)c3c(nc2c1)CCC3 | -231% |
| CCC(=O)Nc1ccc2nn(-c3ccc(F)cc3)nc2c1 | -298% |
| COc1ccc(C(=O)n2nc(-c3ccc(Cl)cc3)nc2N)cc1OC | 46.5% (active) |
| Cc1ccc(NC(=O)c2cc([N+](=O)[O-])ccc2Cl)c(O)c1 | 11.5% |
| NS(=O)(=O)c1ccccc1NC(=O)c1c(O)c2ccccc2[nH]c1=O | -472% |
| Clc1ccc2nc(CSc3ccccc3)cn2c1 | -248% |
| O=C(O)CCn1c(O)c(C=C2N=c3ccccc3=N2)sc1=S | 58.5% (active) |

| SMILES | inhibition |
| --- | --- |
| CNc1nc(Nc2ccc(C)c(Cl)c2)nc(N)c1[N+](=O)[O-] | -231% |
| CC(C)C[C@@H](N)c1nnc(SCC(=O)c2ccc(Cl)cc2)o1 | 56.2% (active) |
| CCNC(=O)CCc1nc(-c2ccc(C(C)(C)C)cc2)no1 | 79.3% (active) |
| Cn1c(-c2ccc(C(F)(F)F)cc2)cc2onc(-c3ccccc3)c2c1=O | -301% |
| Clc1ccc(Nc2ccc3ccccc3n2)cc1 | -340% |
| COc1cc(/C=N/NC(=O)c2ccc(N3CCCC3=O)cc2)ccc1O | -89.1% |
| CCOc1cc(C(=O)N2CCc3cc(OC)c(OC)cc3C2)ccc1OC(F)F | 43.5% (active) |
| CCOC(=O)c1cc2c(=O)n3ccccc3nc2n(CC(C)C)c1=NC(=O)c1c(-c2c(F)cccc2Cl)noc1C | 33% (active) |
| CCCc1nc2c(C)cc(-c3nc4ccccc4n3C)cc2n1Cc1ccc(-c2ccccc2C(=O)O)cc1 | 28.4% (active) |
| Cc1cc(N=Nc2ccc3ccccc3c2)ccc1O | -266% |
| C[C@@H]1C[C@@H]2O[C@H]2/C=C\C=C\C(=O)Cc2c(Cl)c(O)cc(O)c2C(=O)O1 | 79.9% (active) |
| O=c1c2c(nc3cc(-c4cccc(Cl)c4)[nH]n13)CCCC2 | -285% |
| O=C(CN1C(=O)c2ccccc2S1(=O)=O)N1CCc2ccccc21 | 32.4% (active) |
| Fc1ccccc1/C=N/Nc1cc(N2CCCCC2)ncn1 | -264% |
| O=C(/C=C/c1ccc(OCc2c(F)cccc2Cl)cc1)N1CCOCC1 | -278% |
| COc1ccc2nc(SCc3ccccc3)nc(C)c2c1 | -295% |
| CCc1ccc2oc(-c3ccc(N)cc3)nc2c1 | -417% |
| c1ccc2[nH]c(-c3nc4ccccc4[nH]3)nc2c1 | -191% |
| Cn1nccc1C(=O)NC1CCCc2c1cnn2-c1ccccc1F (configuration not stated) | 97.9% (active) |
| OCCCNc1nccc(-c2cc(Nc3cccc(Cl)c3)ncn2)n1 | 85.9% (active) |
| Cc1ccc(-n2cc3ccc([N+](=O)[O-])cc3n2)cc1 | -341% |
